Experiment [1] addresses Cytochrome P450 2C19 (Homo sapiens) (UniProt P33261). The experiment is described as follows: Cytochrome P450 Family 2 Subfamily C Member 19 (CYP2C19) small molecule antagonists: luciferase reporter qHTS assay (AID 1671197). Also: nearly all actives have a fitted effect of over 65% in size. As to activity change, negative = inhibition: series mostly up to about 120 µM. A digest of the protocol:
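Luminescent readout of CYP2C19 activity: luciferin product detected 20 min after adding detection reagent. Before that, compound and enzyme-substrate mix preincubated 10 min at room temperature; NADPH-regenerating system started a 1 h, 37C reaction. Ketoconazole as positive control.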

Experiment [2] concerns the target Voltage-gated inwardly rectifying potassium channel KCNH2 (Homo sapiens) (UniProt Q12809). The experiment is described as follows: Human Ether-a-go-go-Related Gene (hERG) channel small molecule antagonists: fluorescence cell-based qHTS assay (AID 1671200). Also: nearly all actives have a fitted effect of over 50% in size. As to activity change, negative = inhibition: series mostly up to about 77 µM. The gist of the method:
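Thallium flux as potassium surrogate: FluxOR II dye loaded 1 h at room temperature into hERG-expressing U2OS cells, then stimulus buffer added after 10 min. Kinetic 480 nm excitation/540 nm emission read, 2 min.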
Background: Block of hERG is tested as a sign of cardiac risk.

Experiment [3] deals with Cytochrome P450 3A4 (Homo sapiens) (UniProt P08684). The experiment can be described thus: Cytochrome P450 Family 3 Subfamily A Member 4 (CYP3A4) small molecule antagonists: luciferase reporter qHTS assay (AID 1671201). Also: nearly all actives have a fitted effect of over 50% in size. As to activity change, negative = inhibition: series mostly up to about 120 µM. The gist of the method:
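Recombinant human CYP3A4 converts a proluciferin substrate to luciferin over 1 h at room temperature after NADPH regeneration solution is added (compound preincubated 10 min); detection reagent stops reaction, luminescence read 20 min later as relative units.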

Experiment [4] has as its target Cytochrome P450 1A2 (Homo sapiens) (UniProt P05177). The experiment is described as follows: Cytochrome P450 Family 1 Subfamily A Member 2 (CYP1A2) small molecule antagonists: luciferase reporter qHTS assay (AID 1671199). Also: nearly all actives have a fitted effect of over 50% in size. As to activity change, negative = inhibition: series mostly up to about 120 µM. The gist of the method: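 Quantitative high-throughput format using the P450-Glo CYP1A2 system. Reaction initiated by NADPH regeneration solution, 1 h at room temperature, then stopped with detection reagent; luminescence measured 20 min later.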
For orientation: Reporter assays use an easily measured gene product as a stand-in for the process of interest.

The target of experiment [5] is Cytochrome P450 2C9 (Homo sapiens) (UniProt P11712). The experiment can be described thus: Cytochrome P450 Family 2 Subfamily C Member 9 (CYP2C9) small molecule antagonists: luciferase reporter qHTS assay (AID 1671198). Also: nearly all actives have a fitted effect of over 50% in size. As to activity change, negative = inhibition: series mostly up to about 120 µM. A digest of the protocol: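 CYP2C9 activity was measured with a P450-Glo proluciferin substrate. Enzyme–substrate mix was held with compound for 10 min at room temperature, then NADPH regeneration solution was added for 1 h at 37C. Luciferin product was read as luminescence.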
Cytochrome P450 2C9 (Homo sapiens), sequence (P11712 whole entry, looked up): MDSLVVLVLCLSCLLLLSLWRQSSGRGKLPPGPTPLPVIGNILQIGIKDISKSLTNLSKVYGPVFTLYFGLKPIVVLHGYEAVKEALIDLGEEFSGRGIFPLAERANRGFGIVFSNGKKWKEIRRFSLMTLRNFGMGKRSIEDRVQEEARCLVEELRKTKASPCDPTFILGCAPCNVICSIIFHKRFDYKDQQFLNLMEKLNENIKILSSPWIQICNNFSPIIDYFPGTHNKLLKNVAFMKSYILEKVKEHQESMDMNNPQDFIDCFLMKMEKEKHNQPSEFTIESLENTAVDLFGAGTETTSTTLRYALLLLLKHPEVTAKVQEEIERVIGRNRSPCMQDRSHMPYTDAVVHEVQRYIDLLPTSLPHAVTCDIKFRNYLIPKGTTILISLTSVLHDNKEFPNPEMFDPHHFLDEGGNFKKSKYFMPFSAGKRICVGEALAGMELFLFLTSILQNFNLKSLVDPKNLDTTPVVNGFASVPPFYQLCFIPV

Among the data in PubChem BioAssay (Tox21) are Potency and activity change, negative = inhibition values, retold here.

The structures appear in SMILES notation. Records with an inconclusive call do not appear. Unmarked numbers belong to inactive results. Calls of active or inactive are those of the source. Calls follow the shape of the dose curve; as a rule, active = well fitted curve in the direction sought with a large enough effect in the repeat runs; inconclusive = weak or mixed curves; inactive = no such curve, though single readings can be large; an effect the other way counts as inactive or inconclusive.
% is scaled to controls: 0 for no effect and ±100 for the full control effect; potency is read from the fitted curve at half-maximal effect.

Voltage-gated inwardly rectifying potassium channel KCNH2 (Homo sapiens), sequence (Q12809 whole entry, looked up): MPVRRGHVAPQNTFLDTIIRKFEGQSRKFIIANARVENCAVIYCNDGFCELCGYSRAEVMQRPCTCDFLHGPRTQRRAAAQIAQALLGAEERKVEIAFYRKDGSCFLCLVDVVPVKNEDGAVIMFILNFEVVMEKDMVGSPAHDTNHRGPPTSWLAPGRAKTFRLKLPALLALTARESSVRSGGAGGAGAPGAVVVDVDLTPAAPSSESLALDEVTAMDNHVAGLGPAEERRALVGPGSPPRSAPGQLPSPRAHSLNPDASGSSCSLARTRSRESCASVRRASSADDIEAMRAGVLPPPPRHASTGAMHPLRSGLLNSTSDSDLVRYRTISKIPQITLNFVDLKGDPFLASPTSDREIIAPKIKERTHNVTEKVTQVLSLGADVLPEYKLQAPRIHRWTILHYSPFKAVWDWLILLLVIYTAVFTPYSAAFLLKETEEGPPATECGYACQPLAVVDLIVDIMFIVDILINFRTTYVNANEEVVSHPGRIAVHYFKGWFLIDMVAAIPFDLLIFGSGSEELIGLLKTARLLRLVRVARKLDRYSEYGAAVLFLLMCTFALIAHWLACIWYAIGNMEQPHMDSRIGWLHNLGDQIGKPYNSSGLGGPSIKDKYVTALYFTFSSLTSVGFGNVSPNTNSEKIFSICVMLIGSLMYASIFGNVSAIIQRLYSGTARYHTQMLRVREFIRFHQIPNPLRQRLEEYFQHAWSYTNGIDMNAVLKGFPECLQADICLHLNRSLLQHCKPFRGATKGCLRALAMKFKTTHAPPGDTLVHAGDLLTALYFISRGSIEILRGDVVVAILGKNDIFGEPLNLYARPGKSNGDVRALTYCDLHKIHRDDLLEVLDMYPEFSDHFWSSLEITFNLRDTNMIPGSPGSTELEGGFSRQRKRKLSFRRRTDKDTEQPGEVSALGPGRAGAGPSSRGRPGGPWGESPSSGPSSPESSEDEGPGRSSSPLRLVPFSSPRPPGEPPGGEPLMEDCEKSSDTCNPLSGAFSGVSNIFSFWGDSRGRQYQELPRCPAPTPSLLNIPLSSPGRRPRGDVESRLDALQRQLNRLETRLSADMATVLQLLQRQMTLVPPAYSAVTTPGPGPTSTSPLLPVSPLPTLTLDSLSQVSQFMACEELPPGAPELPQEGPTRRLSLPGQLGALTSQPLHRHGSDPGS
Cytochrome P450 3A4 (Homo sapiens), sequence (P08684 whole entry, looked up): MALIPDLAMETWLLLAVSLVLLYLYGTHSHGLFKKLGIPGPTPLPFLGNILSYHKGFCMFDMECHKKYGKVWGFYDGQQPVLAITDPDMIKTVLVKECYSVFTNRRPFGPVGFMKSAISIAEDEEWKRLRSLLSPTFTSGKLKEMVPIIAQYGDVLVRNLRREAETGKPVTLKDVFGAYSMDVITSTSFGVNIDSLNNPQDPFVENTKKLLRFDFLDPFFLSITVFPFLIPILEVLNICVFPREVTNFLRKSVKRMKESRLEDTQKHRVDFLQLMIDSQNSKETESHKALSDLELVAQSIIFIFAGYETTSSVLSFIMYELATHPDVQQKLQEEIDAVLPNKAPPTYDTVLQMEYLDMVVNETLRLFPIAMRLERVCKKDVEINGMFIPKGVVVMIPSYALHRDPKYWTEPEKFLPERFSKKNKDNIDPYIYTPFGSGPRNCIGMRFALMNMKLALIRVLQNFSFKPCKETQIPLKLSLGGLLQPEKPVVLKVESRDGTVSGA
Cytochrome P450 2C19 (Homo sapiens), sequence (P33261 whole entry, looked up): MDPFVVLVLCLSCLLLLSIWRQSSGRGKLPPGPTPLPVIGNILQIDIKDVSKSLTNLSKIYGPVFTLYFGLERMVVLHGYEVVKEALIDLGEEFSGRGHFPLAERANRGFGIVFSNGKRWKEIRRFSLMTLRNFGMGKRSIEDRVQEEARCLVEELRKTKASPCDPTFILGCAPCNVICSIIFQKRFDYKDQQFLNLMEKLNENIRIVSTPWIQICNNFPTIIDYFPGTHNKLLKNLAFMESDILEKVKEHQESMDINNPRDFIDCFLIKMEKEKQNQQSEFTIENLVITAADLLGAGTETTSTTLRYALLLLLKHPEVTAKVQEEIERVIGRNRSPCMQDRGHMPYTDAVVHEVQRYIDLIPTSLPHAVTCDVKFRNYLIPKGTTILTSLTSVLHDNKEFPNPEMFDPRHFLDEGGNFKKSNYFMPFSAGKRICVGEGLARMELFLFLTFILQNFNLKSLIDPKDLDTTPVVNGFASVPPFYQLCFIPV
Cytochrome P450 1A2 (Homo sapiens), sequence (P05177 whole entry, looked up): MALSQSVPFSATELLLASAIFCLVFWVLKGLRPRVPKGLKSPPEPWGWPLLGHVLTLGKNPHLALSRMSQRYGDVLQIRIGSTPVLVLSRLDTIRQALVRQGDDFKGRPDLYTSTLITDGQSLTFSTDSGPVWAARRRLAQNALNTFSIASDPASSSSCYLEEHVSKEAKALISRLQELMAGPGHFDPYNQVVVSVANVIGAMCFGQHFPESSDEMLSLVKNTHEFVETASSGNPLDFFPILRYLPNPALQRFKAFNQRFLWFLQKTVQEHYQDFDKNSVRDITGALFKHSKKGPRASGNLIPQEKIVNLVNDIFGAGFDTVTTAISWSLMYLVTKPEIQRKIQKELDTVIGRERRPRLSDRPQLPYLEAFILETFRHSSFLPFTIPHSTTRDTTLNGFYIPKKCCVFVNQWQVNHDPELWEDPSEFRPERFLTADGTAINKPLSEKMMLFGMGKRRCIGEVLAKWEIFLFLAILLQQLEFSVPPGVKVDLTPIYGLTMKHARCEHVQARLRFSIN

As for `C1=Cc2ccccc2C1`, in experiment [1], the Potency is 39.9 µM (active). Moreover, the Potency result in experiment [2] and in experiment [3] was “inactive” in each case.
For the compound `CC(CN)CCCN` (configuration not stated), the Potency result in experiment [1] and in experiment [4] was “inactive” throughout. In experiment [3], the Potency is 6.33 µM (active).
Regarding `CCCCCCCCCC=O`, the Potency entry in experiment [1], in experiment [2] and in experiment [3] was “inactive” each time.
Regarding `CC(=O)N(CC(=O)N(C)C)c1ccccc1`, the Potency result in experiment [1], in experiment [4], in experiment [2] and in experiment [3] was “inactive” each time.
With `CCN(CC)C(C)CN1c2ccccc2Sc2ccccc21` (configuration not stated), the figures for the Potency in experiment [1] and in experiment [4] were 34.7 µM (active) and 7.76 µM (active), respectively. In addition, the Potency result in experiment [3] is “inactive”.
Regarding `CC1CCc2cc(F)cc3c(=O)c(C(=O)O)cn1c23` (configuration not stated), the Potency result in experiment [5], in experiment [4] and in experiment [2] was “inactive” in each case.
As to `CCC(C)N(C)C(=O)c1cc2ccccc2c(-c2ccccc2Cl)n1` (configuration not stated), in experiment [5], the Potency is 20.5 µM (active). In addition, the Potency entry in experiment [4] and in experiment [2] was “inactive” in each case.
For the compound `C=C(C)C(=O)OCCN(C)C`, the Potency in experiment [1] and in experiment [3] was 36 µM (active) each time. Besides, the Potency result in experiment [4] and in experiment [2] was “inactive” each time.
Regarding `CCc1nn(C2CCCCC2)c2cc(C3(C#N)CCC(C(=O)O)CC3)ccc12` (configuration not stated), in experiment [5], the Potency was 20 µM (active). Moreover, the Potency result in experiment [4], in experiment [2] and in experiment [3] was “inactive” in each case.
Turning to `CCCCOC(=O)/C=C\C(=O)OCCCC`, the results for the Potency in experiment [1] and in experiment [4] were 3.28 µM (active) and 7.34 µM (active), respectively. Also, the Potency entry in experiment [3] is “inactive”.
As for `COc1ccc(C(C)=O)cc1`, the Potency entry in experiment [1], in experiment [2] and in experiment [3] was “inactive” throughout. The Potency in experiment [4] was 29.1 µM (active).
Turning to `O=C(O)Cn1c(C(=O)Nc2nc(-c3ccccc3Cl)cs2)cc2ccccc21`, the Potency entry in experiment [1], in experiment [4] and in experiment [3] was “inactive” in each case.
`O=C=NC1CCC(CC2CCC(N=C=O)CC2)CC1` (configuration not stated): the figures for the Potency in experiment [1], in experiment [4] and in experiment [3] were 79.6 µM (active), 44.8 µM (active) and 3.99 µM (active), respectively.
As to `Oc1ccc(O)c2c(O)cccc12`, the Potency result in experiment [5], in experiment [2] and in experiment [3] was “inactive” in each case. Further, the Potency in experiment [4] is 39.6 µM (active).
On to `O=C(c1ccccc1)c1ccc2n1CCC2C(=O)O` (configuration not stated), for which the Potency result in experiment [1], in experiment [2] and in experiment [3] was “inactive” throughout.
`Cc1cccc(Oc2ccccc2)c1`: the Potency in experiment [1] is 69.2 µM (active); in experiment [4], 34.7 µM (active); in experiment [3], 34.7 µM (active).
For the compound `FC(F)(F)C(F)(F)C(F)(F)C(F)(F)C(F)(F)C(F)(F)CCI`, the Potency result in experiment [1], in experiment [4], in experiment [2] and in experiment [3] was “inactive” throughout.
`CCCCCCCCN(C)C`: the Potency result in experiment [1], in experiment [4] and in experiment [3] was “inactive” throughout.
For `CC[C@@H]1C[C@H](N(Cc2cc(C(F)(F)F)cc(C(F)(F)F)c2)C(C)=O)c2cc(C(F)(F)F)ccc2N1C(=O)OC(C)C`, in experiment [1], the Potency result was “inactive”. Besides, the Potency in experiment [3] is 0.894 µM (active).
As to `CCC(=O)OC(C)(C)C1CC=C(C)CC1` (configuration not stated), in experiment [2], the Potency result is “inactive”.
For the compound `O=C(NS(=O)(=O)/C=C/c1cccs1)c1ccc(F)cc1Br`, in experiment [5], the Potency is 7.1 µM (active). The Potency result in experiment [4], in experiment [2] and in experiment [3] was “inactive” in each case.
On to `Cc1cccc(C(C)(C)C)c1O`, for which the Potency result in experiment [2] is “inactive”.
Take `CC(Cc1cccc(C(F)(F)F)c1)NCCOC(=O)c1ccccc1` (configuration not stated): the Potency in experiment [5] was 27.5 µM (active); in experiment [2], 8.49 µM (active).
For `Cc1cc(C)c(S(=O)(=O)O)cc1N=Nc1cc(S(=O)(=O)O)c2ccccc2c1O`, the Potency in experiment [5] was 63.3 µM (active). In experiment [3], the Potency entry was “inactive”.
As for `c1ccc(-c2nc[nH]c2-c2ccccc2)cc1`, the Potency in experiment [4] was 8.12 µM (active).
In the case of `CC(=O)OC/C=C/c1ccccc1`, in experiment [4], the Potency is 31.7 µM (active). Also, the Potency result in experiment [2] and in experiment [3] was “inactive” each time.
As for `CCN(CCO)CCCC(C)Nc1ccnc2cc(Cl)ccc12` (configuration not stated), the activity change, negative = inhibition in experiment [2] was 9.57% [at 6.97 µM].
For `CN(C)CCCOc1nn(Cc2ccccc2)c2ccccc12`, the Potency in experiment [2] was 4.25 µM (active).
On the same count and under the same terms, as for `O=C(O)Cc1cc(I)c(Oc2ccc(O)c(I)c2)c(I)c1`, the entry is “inactive”.
Regarding `CN(C(=O)CCCOc1ccc2[nH]c(=O)ccc2c1)C1CCCCC1`, the Potency entry in experiment [4] and in experiment [2] was “inactive” in each case.
For the compound `CC1=CC(=O)/C(=C(/C)O)C(=O)O1`, the Potency in experiment [5] was 63.3 µM (active). For the same compound, the Potency entry in experiment [2] and in experiment [3] was “inactive” each time.
`O=c1[nH]cnc2ccccc12`: the Potency entry in experiment [5], in experiment [2] and in experiment [3] was “inactive” in each case.
Consider `CCCCOc1ccc(CC(=O)NO)cc1`, for which, in experiment [4], the Potency was 15.5 µM (active). For the same compound, the Potency result in experiment [2] and in experiment [3] was “inactive” in each case.
For `Cc1ccccn1`, the Potency result in experiment [2] is “inactive”.
As for `CC(C)=CCCC(C)CC=O` (configuration not stated), in experiment [2], the Potency result was “inactive”.
With `CCCCOc1cc(C(=O)OCCN(CC)CC)ccc1N`, in experiment [3], the Potency entry was “inactive”.
Consider `CC(=O)SCc1ccco1`, for which the Potency entry in experiment [4] and in experiment [2] was “inactive” each time.
Turning to `CCOC(=S)SSC(=S)OCC`, the Potency in experiment [5] was 17.8 µM (active). The Potency entry in experiment [2] and in experiment [3] was “inactive” in each case.
On to `CCOC(=O)CC(=O)c1cc(F)c(Cl)nc1Cl`, for which, in experiment [3], the Potency entry was “inactive”.
Take `CNS(=O)(=O)Cc1ccc2[nH]cc(CCN(C)C)c2c1`: the Potency result in experiment [5], in experiment [4] and in experiment [3] was “inactive” each time.
With `ClC(Cl)(Cl)c1ccc(C(Cl)(Cl)Cl)cc1`, the Potency in experiment [5] is 39.5 µM (active); in experiment [4] it was 4.98 µM (active); in experiment [2], 6.85 µM (active). The Potency entry in experiment [3] was “inactive”.
For `OCC1CC2CC1C1CCC(CO)C21` (configuration not stated), the Potency result in experiment [2] and in experiment [3] was “inactive” each time.
Consider `CC(=O)/C=C/C1C(C)=CCCC1(C)C` (configuration not stated), for which the Potency entry in experiment [5], in experiment [4], in experiment [2] and in experiment [3] was “inactive” throughout.
On to `CN(C)CCCNCCCN`, for which the Potency result in experiment [5], in experiment [2] and in experiment [3] was “inactive” throughout. Further, the Potency in experiment [4] was 35.4 µM (active).
On to `CCOc1nc2cccc(C(=O)O)c2n1Cc1ccc(-c2ccccc2-c2nn[nH]n2)cc1`, for which, in experiment [2], the Potency entry is “inactive”.
Regarding `O=CNc1ccccc1`, the Potency entry in experiment [5], in experiment [2] and in experiment [3] was “inactive” in each case.
Regarding `C[C@H](CCC(=O)O)[C@H]1CC[C@H]2[C@@H]3[C@H](O)C[C@@H]4C[C@H](O)CC[C@]4(C)[C@H]3CC[C@]12C`, in experiment [4], the Potency is 31.8 µM (active). Besides, the Potency result in experiment [2] and in experiment [3] was “inactive” in each case.
As to `CC(=O)/C(C)=C/C1C(C)=CCCC1(C)C` (configuration not stated), in experiment [4], the Potency is 79.6 µM (active). In addition, the Potency result in experiment [2] and in experiment [3] was “inactive” throughout.
Take `CC(C)CCCCCCOC(=O)c1ccc(C(=O)OCCCCCCC(C)C)c(C(=O)OCCCCCCC(C)C)c1`: the Potency in experiment [5] is 71 µM (active). Further, the Potency result in experiment [4], in experiment [2] and in experiment [3] was “inactive” each time.
With `CNCC[C@@H](Oc1ccccc1C)c1ccccc1`, in experiment [3], the Potency entry is “inactive”.
In the case of `N=C(N=C(N)N)N1CCOCC1`, the Potency result in experiment [5] and in experiment [3] was “inactive” in each case.
On to `C=CCCCCCC`, for which the Potency result in experiment [5], in experiment [4], in experiment [2] and in experiment [3] was “inactive” throughout.
In the case of `NCCCOCCOCCOCCCN`, in experiment [3], the Potency entry is “inactive”.
As to `CN(C)C/C=C(/c1ccc(Br)cc1)c1cccnc1`, in experiment [2], the Potency was 13.4 µM (active).
As to `NC[C@H]1O[C@H](O[C@H]2[C@H](O)[C@@H](O[C@H]3O[C@H](CO)[C@@H](O)[C@H](N)[C@H]3O)[C@H](N)C[C@@H]2N)[C@H](O)[C@@H](O)[C@@H]1O`, the activity change, negative = inhibition in experiment [2] is 0.203% [at 6.97 µM]; in experiment [3] it was 8.95% [at 10.5 µM].
As to `CCN(CC)CCOC(=O)C1(c2ccccc2)CCCC1`, the Potency result in experiment [5] and in experiment [2] was “inactive” in each case.
Turning to `O=c1c2ccccc2nnn1CCl`, the values for the Potency in experiment [5] and in experiment [3] were 71 µM (active) and 11.2 µM (active), respectively. Also, the Potency entry in experiment [4] and in experiment [2] was “inactive” throughout.
